Screens deposited in PubChem BioAssay by National Center for Advancing Translational Sciences (NCATS).
An excerpt weighted towards active compounds, which were near 10% of everything screened.
HPGD inh – inhibitors of human 15-hydroxyprostaglandin dehydrogenase (HPGD); P15428; purified HPGD, NADH fluorescence kinetic, PGE2 substrate; Potency, µM, most hits filed as inhibitors; 150,000 tested, 4.3% active; AID 894
Target sequence (P15428 whole entry, looked up): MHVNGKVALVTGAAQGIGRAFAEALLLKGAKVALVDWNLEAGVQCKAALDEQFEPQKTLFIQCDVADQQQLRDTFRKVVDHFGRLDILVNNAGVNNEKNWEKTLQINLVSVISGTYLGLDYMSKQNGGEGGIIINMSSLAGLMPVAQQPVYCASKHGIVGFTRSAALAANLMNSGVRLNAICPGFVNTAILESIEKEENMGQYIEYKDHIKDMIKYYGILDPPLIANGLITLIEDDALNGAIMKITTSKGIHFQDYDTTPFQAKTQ
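20 nM HPGD preincubated 15 min at room temperature with compound in 50 mM Tris-HCl pH 8, 0.01% Tween 20. Started with 1 mM NAD+ and 30 uM prostaglandin E2; NADH fluorescence (360/450 nm) read 5 times over 30-s intervals, last minus first.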
Lamin A splicing – LMNA splicing modulation. 200,000 tested, 0.01% active. AID 1487. Potency, µM (series often up to 46.1 µM), usual class: inhibitors. HeLa LMNA splicing GFP/RFP minigene ratio, 48 h; active = well fitted inhibition curve with a large enough effect in the signal ratio, with a control signal flat, not every such curve was filed as active; inconclusive = small, poorly fitted or top-dose-only effect, or effect the other way, or a change in a side signal; the % refers to the signal ratio
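Read-out is the ratio of GFP to DsRed2 object intensity, acquired by 488 nm laser-scanning cytometry on HeLa lamin A-EGFP minigene reporter cells. Compound incubation 48 hrs at 37 °C in Opti-MEM with 2% FBS; DMSO 0.5% final.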
PNC inhibitor – perinucleolar compartment assembly inhibition. PC3M PTB-GFP, PNC prevalence imaging, 16 h; stronger effect = lower value. activity change (PNC), negative = inhibition, % at 10 µM. 140,000 tested, 3.1% active. AID 2417;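 active = readout at or below -70, meaning at least 70% loss of cells showing the perinucleolar compartment, a nuclear body marking cancer cells; inconclusive = readout between -30 and a set limit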
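Compounds are pinned in duplicate onto adhered PC3M cells stably expressing GFP-tagged PTB and incubated 16 h at 37 C. Cells are then fixed, nuclei stained with Hoechst, and PNC-positive cells counted.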
ALDH1A1 inh – blocks purified human ALDH1A1 activity. Purified ALDH1A1, NADH fluorescence, propionaldehyde substrate. Potency, µM (doses to about 75.3 µM), most hits filed as inhibitors. 220,000 tested, 7.3% active. P00352
ALOX12 inhib – inhibitors of human 12-lipoxygenase (ALOX12); 150,000 tested, 0.12% active; Potency, µM (highest dose often 57.1 µM), hits mostly inhibitors; AID 1452; purified 12-hLO, xylenol orange hydroperoxide absorbance; active = well fitted inhibition curve with a large enough effect; inconclusive = small, poorly fitted or top-dose-only effect; note: nearly all actives have a fitted effect of over 55% in size
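Xylenol orange chromogenic assay: hydroperoxide from 12hLO oxidises Fe(II), giving red-shifted Fe(III)-XO absorbance. Conditions: 150 nM enzyme, 40 uM arachidonic acid, 25 mM Hepes pH 7.0, 0.01% Triton X-100, 30 min, room temperature.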
Hits are given with their value; . = inactive; ? = inconclusive; / = no result shown; [ ] = dose if it differs, or a comment. Unless noted, calls come from the whole dose curve; as a rule, active = well fitted inhibition curve with a large enough effect (not every such curve was filed as active); inconclusive = small, poorly fitted or top-dose-only effect, or another doubt; inactive = no such curve, though single readings can be large or run the other way.

SMILES | HPGD inh | Lamin A splicing | PNC inhibitor | ALDH1A1 inh | ALOX12 inhib
O=S(=O)(c1ccc(F)cc1)c1nc(-c2ccco2)oc1Nc1ccc(F)cc1 | . | . | . | ? | .
COc1cc(/C=N/NC(=O)c2cccnc2)ccc1OS(=O)(=O)c1ccc(C)cc1 | . | ? | . | 3.5µM | .
COc1ccc(-n2ccn(CC(=O)Nc3ccccc3C(F)(F)F)c(=O)c2=O)cc1OC | / | . | / | / | /
O=C(CSc1nc2nc3c(cc2c(=O)n1-c1ccccc1)CCCC3)Nc1cccc2ccccc12 | . | . | . | 7.9µM | .
O=C(CN1CCOCC1)N1CCCc2ccccc21 | / | / | / | 7.94µM | /
CCOCCCNC(=O)C(c1ccc(C)cc1)N(Cc1cccs1)C(=O)c1ccccc1O (centres undefined) | / | / | / | 15.8µM | /
Cc1ccccc1NC(=O)Cn1cnc2c(oc3nc4c(cc32)COC(C)(C)C4)c1=O | . | . | . | 22µM | .
COc1ccc(C(=O)N2CCC(C(=O)c3c(C)cc(C)cc3C)CC2)cc1 | / | / | / | 22µM | /
O=C(c1ccncc1)N1CCC2(CC1)CN(c1cccc(-c3ccccc3)c1)C2 | ? | / | / | ? | .
O=C(c1cccc(S(=O)(=O)N2CCc3ccccc32)c1)N1CCN(c2ccccn2)CC1 | / | ? | / | 12.6µM | /
c1ccc2c(c1)CC1(CCCC1)n1nnnc1-2 | / | . | . | 12.6µM | .
O=C(c1ccccc1)N1CCN(c2ccc(Cl)cc2)CC1 | . | ? | . | 14µM | .
COC(=O)/C=C/C(=O)N1CCN(c2cccc(Cl)c2)CC1 | . | ? | ? | 10µM | .
Cc1ccc(S(=O)(=O)NNC(=O)C2CCN(Cc3ccccc3)CC2)cc1 | . | . | -100 | . | .
CCOc1ccc(C2c3[nH]c4ccccc4c3CCN2C(=O)Cn2cncn2)cc1 (centres undefined) | / | / | / | . | /
O=c1cc(O)nc(-c2ccccc2)s1 | / | / | / | 0.79µM | /
O=C(c1ccncc1)N1CCC[C@@]2(CCN(Cc3ccncc3)C2)C1 | . | / | / | 22µM | .
COc1ccccc1-n1c(-c2ccccc2)c[nH]c1=S | / | . | / | 2.5µM | /
O=c1/c(=C\c2ccc(O)cc2)sc2n1C(c1ccccc1)C(c1ccccc1)=NN=2 (centres undefined) | 16µM | . | . | 8.9µM | ?
Cn1c(N)c(C(=O)/C=C/c2ccccc2)c(=O)[nH]c1=O | / | . | / | . | /
C/C=C/c1ccc(OC(C)[C@@H](O)c2ccc(O)c(OC)c2)c(OC)c1 (some centres undefined) | . | / | / | ? | /
Cc1ccc(-c2nc(CN(Cc3c(C)nn(C)c3C)C(C)C)c(C)o2)o1 | / | . | / | ? | /
Cc1ccc(OCCNC(=O)/C=C/c2ccc([N+](=O)[O-])cc2)cc1C | . | . | . | . | .
COC(=O)C(C)Sc1nc2c(c(=O)n1-c1ccccc1)SCC2 (centres undefined) | . | . | ? | 3.2µM | .
COc1ccc(OC)c(-c2cc(C3CCN(c4ncccc4[N+](=O)[O-])CC3)[nH]n2)c1 | 14µM | ? | . | ? | .
SMILES | HPGD inh | Lamin A splicing | PNC inhibitor | ALDH1A1 inh | ALOX12 inhib
N#CC(CC(=O)O)=C(c1ccccc1)c1ccccc1 | . | / | / | .[13.5 µM] | .[11.4 µM]
CCN(CC)C(=O)CSc1nc2ccccc2c(=O)n1CC1CCCCC1 | / | ? | . | 11µM | .
COc1cccc(OC)c1C(=O)NNC(=O)c1cccc(COc2ccc3c(c2)CCC3)c1 | . | ? | . | 20µM | .
CCOc1ccc(CNC(=O)CCn2c(=O)c3cccn3c3ccc(F)cc32)cc1 | / | . | / | / | /
Cc1ccc(C)c(NC(=O)COc2cccc3c2CCN(Cc2ccccc2C)C3=O)c1 | . | . | . | ? | .
Cc1ccc(/C=N/n2c(-c3ccc(Cl)cc3)n[nH]c2=S)s1 | / | / | / | . | /
Cc1cc(NC(=O)CCC(=O)N(c2ccccc2)C(C(=O)NC2CCCC2)c2ccccc2)no1 (centres undefined) | . | ? | . | 25µM | .
CCN1C(=O)[C@H]2[C@H]3[C@H](O)[C@H](O)C/C(=N/NC(=O)OCc4ccc(OC)cc4)[C@H]3CC[C@@H]2C1=O | / | / | / | .[13.5 µM] | /
O=C1CC(C(=O)Nc2ccc(Cl)cc2)n2ncnc2N1 (centres undefined) | / | . | / | . | /
CC1(C)CC(=O)C(C(C2=C(O)CC(C)(C)CC2=O)c2cccs2)C(=O)C1 (centres undefined) | / | ? | . | . | .
Cc1ccc(CNC(=O)c2cnc(N3CCCCC3)c3ccccc23)cc1 | / | . | / | / | /
Cc1cc(C)cc(-n2c(C)nc3cc(C(=O)NCc4ccccc4Cl)ccc32)c1 | / | . | / | / | /
Clc1ccccc1-c1nc(NCc2cccnc2)c2ccccc2n1 | / | . | / | ? | /
Cc1ccc(C2CCN(C(=O)Nc3ccccc3)C2)cc1 (centres undefined) | . | ? | ? | . | .
CN(C)CCCC1(c2ccc(F)cc2)OCc2cc(C#N)ccc21 (centres undefined) | . | . | -115 | ? | .
CCOc1ccc(C)cc1S(=O)(=O)N1CCCCC1 | . | . | . | . | .
COc1ccc(CNC(=O)C(c2ccncc2)N(C(=O)Cc2cccs2)c2ccccc2C)cc1 (centres undefined) | . | . | ? | ? | .
CCS(=O)(=O)n1nc(-c2ccc(Cl)cc2)nc1SC | 13µM | . | . | ? | .
CCOC(=O)c1c(N)sc(N)c1C(=O)OCC | 8.9µM | . | ? | 1.8µM | .
CCN1C(c2ccc(F)cc2)=CS/C1=C(\C#N)c1nnc2n1-c1ccccc1SC2 | ? | ? | . | 13µM | .
O=C1CC(SC2=NCCS2)C(=O)N1c1ccc(Cl)cc1 (centres undefined) | . | . | . | ? | .
CCc1sc(C(C2C(=O)CC(C)(C)CC2=O)C2C(=O)CC(C)(C)CC2=O)cc1[N+](=O)[O-] | / | ? | / | 14µM | /
CC(C)(C)c1ccc(CN2C(=O)CSC2=O)cc1 | / | .[9.22 µM] | / | . | /
Cc1c(-n2cc(C(=O)c3cc(F)ccc3O)cc(C#N)c2=O)c(=O)n(-c2ccccc2)n1C | / | / | / | . | /
CCOC(=O)CSC1=C(C#N)C(c2sccc2C)C(C(C)=O)=C(C)N1 (centres undefined) | . | . | . | 22.4µM | .
SMILES | HPGD inh | Lamin A splicing | PNC inhibitor | ALDH1A1 inh | ALOX12 inhib
CCc1cccc(CC)c1NC(=O)C1CN(S(=O)(=O)c2ccccc2)CCN1S(=O)(=O)c1ccccc1 (centres undefined) | / | . | -111 | . | .
CCn1c(SCC(=O)Nc2cc(Cl)ccc2OC)nc2c([nH]c3ccccc32)c1=O | / | . | / | / | /
O=c1c2c3c(sc2nc2n1CCCCC2)CCCCC3 | ? | . | ? | ? | .
COc1cc(-c2[nH]ncc2CN2CCCC2c2nonc2C)cc(OC)c1OC (centres undefined) | / | . | / | . | /
COCCCN1C(=O)C(O)=C(C(=O)c2ccc(C)o2)C1c1cccc(Br)c1 (centres undefined) | . | . | . | . | .
CSc1nnc(-c2ccco2)c(-c2ccco2)n1 | 8.91µM | . | . | 3.55µM | .
COc1ccc(N2C(=O)CC(Sc3nc4ccccc4s3)C2=O)cc1 (centres undefined) | / | / | / | 7.9µM | /
O=c1cc(-c2ccncc2)oc2ccccc12 | . | . | . | . | .
CCCCc1nc2c(c3c1C[C@H](C)OC3)CN(S(=O)(=O)c1ccc(C#N)cc1)CC2 | . | ? | / | .[13.5 µM] | .[11.4 µM]
